Among the test systems are SR leukemia; RPMI-8226 leukemia; OVCAR-8 ovarian; OVCAR-5 ovarian; OVCAR-4 ovarian; SK-OV-3 ovarian; IGROV1 ovarian; OVCAR-3 ovarian; HS 578T breast; NCI/ADR-RES ovarian.
Holding throughout (test): NCI-60 one-dose screen, 48 h (100 = growth as untreated, 0 = no growth, -100 = all killed)
Conditions in all cases: 10 µM unless noted

Compounds without any hit were thinned out: in the full panel of roughly 83,000, 20% have a hit.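 Growth was measured after 48 h exposure to one concentration of compound in 96-well plates. Values under 10 count as active.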 Values without a mark were called inactive. Activity calls are given as the source filed them.

Turning to `O=C(O)c1ccc(-c2nn(-c3ccc(C(F)(F)F)cc3)cc2CNc2ccc(Oc3ccccc3)cc2)cc1`, the growth in the assay with SR leukemia is 60.7%; in the assay with RPMI-8226 leukemia it was 46.5%; in the assay with OVCAR-8 ovarian it was 69%; in the assay with OVCAR-5 ovarian, 103%; in the assay on OVCAR-4 ovarian, 90.3%; in the assay on SK-OV-3 ovarian, 135%. Further, the growth in the assay with IGROV1 ovarian was 89%; in the assay on OVCAR-3 ovarian, 92.5%; in the assay with HS 578T breast, 95.7%; in the assay on NCI/ADR-RES ovarian it was 81.9%.
On to `N#C/C(=C\c1ccc(C(F)(F)F)cc1)c1cc2ccccc2[nH]1`, for which the growth was 95.7% in the assay on SR leukemia; 72% with RPMI-8226 leukemia; 101% with OVCAR-8 ovarian; 108% in the assay with OVCAR-5 ovarian; 92% in the assay with OVCAR-4 ovarian; 93% with SK-OV-3 ovarian. The growth with IGROV1 ovarian is 94.5%; in the assay with OVCAR-3 ovarian, 104%; in the assay on HS 578T breast, 104%; in the assay on NCI/ADR-RES ovarian it was 104%.
`COc1cccc(-c2ccc3c(c2)NC(=O)/C3=C\c2ccc[nH]2)c1`: the growth is 8.43% (active) with SR leukemia; 17.5% in the assay on RPMI-8226 leukemia; 74.2% with OVCAR-8 ovarian; 53.2% in the assay on OVCAR-5 ovarian; 54.7% in the assay on OVCAR-4 ovarian; 58.9% in the assay with SK-OV-3 ovarian. Besides, the growth in the assay on IGROV1 ovarian is 29.7%; in the assay on OVCAR-3 ovarian, 12.7%; with HS 578T breast it was 56.4%; in the assay with NCI/ADR-RES ovarian, 40.4%.
As to `COc1ccc(C(=O)CSc2nc(-c3cc(OC)ccc3OC)cc(-c3ccc(Cl)cc3)c2C#N)cc1`, the growth in the assay with SR leukemia was 65.3%; in the assay with RPMI-8226 leukemia it was 78.5%; in the assay with OVCAR-8 ovarian, 61.2%; in the assay with OVCAR-5 ovarian, 81.2%; in the assay with OVCAR-4 ovarian, 24.8%; with SK-OV-3 ovarian it was 33.3%. Moreover, the growth is 62.4% in the assay with IGROV1 ovarian, 98.1% with OVCAR-3 ovarian, 57.8% in the assay with HS 578T breast and 77.5% in the assay with NCI/ADR-RES ovarian.
Regarding `CCOc1ccc(Nc2nc(-c3ccc4c(c3)NC(=O)CO4)cs2)cc1`, the growth is 64.6% in the assay with SR leukemia; 28% in the assay with RPMI-8226 leukemia; 62.8% in the assay with OVCAR-8 ovarian; 92.8% in the assay with OVCAR-5 ovarian; 25% in the assay with OVCAR-4 ovarian; 100% in the assay with SK-OV-3 ovarian. For the same molecule, the growth with IGROV1 ovarian was 94.3%; in the assay on OVCAR-3 ovarian, 73.7%; with HS 578T breast, 107%; in the assay on NCI/ADR-RES ovarian, 14.4%.
Take `C=C1C(=O)O[C@H]2[C@H]1CC/C(C(=O)NCCCCCNC(=O)/C1=C/CC[C@@]3(C)O[C@H]3[C@H]3OC(=O)C(=C)[C@@H]3CC1)=C\CC[C@@]1(C)O[C@@H]21`: the growth in the assay with SR leukemia is 83.6%; in the assay on RPMI-8226 leukemia, 95.5%; in the assay with OVCAR-8 ovarian, 103%; with OVCAR-5 ovarian, 93.9%; in the assay on OVCAR-4 ovarian, 116%; in the assay on SK-OV-3 ovarian, 120%. The growth in the assay with IGROV1 ovarian was 101%; in the assay on OVCAR-3 ovarian it was 103%; with HS 578T breast, 104%; with NCI/ADR-RES ovarian it was 103%.
Regarding `O=C(N/N=C/c1cc2ccccc2n2nnnc12)Nc1ccccc1`, the growth with SR leukemia was 87.4%; in the assay with RPMI-8226 leukemia it was 101%; in the assay on OVCAR-8 ovarian, 103%; with OVCAR-5 ovarian, 106%; with OVCAR-4 ovarian, 108%; with SK-OV-3 ovarian, 112%. Moreover, the growth in the assay on IGROV1 ovarian is 112%; with OVCAR-3 ovarian it was 111%; with HS 578T breast, 109%; in the assay on NCI/ADR-RES ovarian, 105%.
Consider `O=c1c2c(c(=O)n1O)c1c3ccc[nH]c3nc1c1nc3[nH]cccc3c12`, for which the growth in the assay with SR leukemia was 32.2%; in the assay with RPMI-8226 leukemia it was 93.9%; in the assay on OVCAR-8 ovarian it was 67.1%; in the assay on OVCAR-5 ovarian, 103%; in the assay on OVCAR-4 ovarian, 78.7%; in the assay on SK-OV-3 ovarian, 89.2%. For the same molecule, the growth with IGROV1 ovarian is 63%; in the assay on OVCAR-3 ovarian, 98.3%; with HS 578T breast, 83.3%; with NCI/ADR-RES ovarian, 89.6%.
Turning to `O=C1Nc2cc(-c3cccc([N+](=O)[O-])c3)ccc2/C1=C/c1ccc[nH]1`, the growth in the assay on SR leukemia is 11.3%; with RPMI-8226 leukemia, 81.3%; with OVCAR-8 ovarian, 101%; with OVCAR-5 ovarian it was 48.8%; in the assay on OVCAR-4 ovarian, 45.4%; with SK-OV-3 ovarian, 59.6%. Besides, the growth in the assay with IGROV1 ovarian is 54.5%; with OVCAR-3 ovarian it was 70.6%; in the assay with HS 578T breast, 102%; in the assay with NCI/ADR-RES ovarian, 99.2%.
Take `Cn1ccc2c1CC1CN(Cc3ccco3)C(=O)C1C2C(=O)O` (stereo not given): the growth was 107% in the assay with SR leukemia; 109% in the assay with RPMI-8226 leukemia; 106% in the assay on OVCAR-8 ovarian; 95% in the assay on OVCAR-5 ovarian; 99.5% in the assay with OVCAR-4 ovarian; 109% with SK-OV-3 ovarian. Besides, the growth was 104% in the assay on IGROV1 ovarian, 103% in the assay on OVCAR-3 ovarian, 98.7% with HS 578T breast and 99% with NCI/ADR-RES ovarian.
In the case of `O=[N+]([O-])c1ccc(NC(=S)N/N=C/c2cc3ccccc3n3nnnc23)cc1`, the growth is 4.33% (active) with SR leukemia; 47.7% with RPMI-8226 leukemia; 71.2% in the assay on OVCAR-8 ovarian; 79.6% in the assay with OVCAR-5 ovarian; 63.8% with OVCAR-4 ovarian; 73.7% in the assay on SK-OV-3 ovarian. The growth was 54.5% with IGROV1 ovarian, 14.3% in the assay with OVCAR-3 ovarian, 67% in the assay with HS 578T breast and 51.7% with NCI/ADR-RES ovarian.
For `COc1cc(/C=N/O)nc(-c2ccccn2)c1`, the growth in the assay on SR leukemia was 9.23% (active); in the assay on RPMI-8226 leukemia, 18.7%; in the assay on OVCAR-8 ovarian, 17.6%; in the assay with OVCAR-5 ovarian, 45.3%; in the assay with OVCAR-4 ovarian, 22.2%; in the assay on SK-OV-3 ovarian, 28.6%. The growth in the assay with IGROV1 ovarian is 19.2%; in the assay with OVCAR-3 ovarian, 18.2%; in the assay with HS 578T breast, 65%; in the assay with NCI/ADR-RES ovarian it was 4.37% (active).
Turning to `COC(=O)/C=C1\S/C(=N\NC(=O)c2cc3ccc2/C=C\c2ccc(cc2)/C=C\3)N(Cc2ccccc2)C1=O`, the growth in the assay on SR leukemia was -14.7% (active); in the assay on RPMI-8226 leukemia it was -47% (active); in the assay with OVCAR-8 ovarian, 71.6%; in the assay on OVCAR-5 ovarian it was 65.3%; with OVCAR-4 ovarian, 44.6%; with SK-OV-3 ovarian it was 133%. Further, the growth with IGROV1 ovarian was 42.3%; in the assay with OVCAR-3 ovarian it was 20.3%; in the assay with HS 578T breast it was 87.4%; in the assay with NCI/ADR-RES ovarian it was 70.4%.

Source of the values: PubChem BioAssay (NCI).
